Assay outcomes: PubChem, Buhrlage Lab, Dana-Farber Cancer Institute and Novartis Institutes for BioMedical Research (Cambridge, Mass)
This is a sample that favours compounds with a hit; in the whole collection about 11% have one here.
USP30 inh: blocks human USP30 ubiquitin-rhodamine cleavage; purified USP30, Ub-rhodamine cleavage fluorescence; Q70CQ3; AID 1645860; 47,000 compounds, 5.3% hits; inhibition, % at 25 µM
OTUD3 block: blocks human OTUD3 ubiquitin-rhodamine cleavage; Q5T2D3; purified OTUD3, Ub-rhodamine fluorescence, 2 h; 47,000 compounds, 0.7% hits; AID 1645858; inhibition, % at 25 µM
USP28 block: blocks human USP28 ubiquitin-rhodamine cleavage | Q96RU2 | 47,000 compounds, 3% hits | purified USP28, Ub-rhodamine cleavage fluorescence, 30 min | inhibition, % at 25 µM | AID 1645857
USP17 inh: human USP17-like deubiquitinase inhibition | A8MUK1 | 47,000 compounds, 6.5% hits | inhibition, % at 50 µM | AID 1645855 | purified USP17, Ub-rhodamine cleavage fluorescence, 3 h
The depositor's hits bear a star. No stated cut-off is given here; in the data, active means inhibition above about 30%; inactive means the rest.

For O=C(CSc1n[nH]c2nc3ccccc3n12)Nc1ccc2c(c1)OCO2 the results were USP30 inh 1, OTUD3 block 1, USP28 block 37* and USP17 inh -28.
For COc1cc(/C=C(/C(=O)O)c2ccc(-c3ccccc3)cc2)cc(OC)c1OC the results were USP30 inh -47, OTUD3 block -11, USP28 block -17 and USP17 inh 38*.
CCOc1ccc2nc(C(=O)N3CCC4(CC3)OCCO4)cn2n1 was read as USP30 inh 3, OTUD3 block 27, USP28 block 7 and USP17 inh 17.
For COc1ccc(Cn2ccc3nc(N4CCOCC4)c(C#N)cc3c2=O)cc1 the results were USP30 inh 54*, OTUD3 block -6, USP28 block 31* and USP17 inh 68*.
O=C(CCc1ccc2c(c1)CCO2)Nc1cccnc1 was read as USP30 inh -1, OTUD3 block -6, USP28 block 3 and USP17 inh -6.
For NCCNC(=O)N1CCC2(CC1)OC(=O)N(Cc1ccccc1)c1ccccc12 the results were USP30 inh 5, OTUD3 block 5, USP28 block 34* and USP17 inh -8.
Cc1cccc(NC(=O)CSc2nnc(-c3n[nH]c4c3CCC4)n2N)c1 was read as USP30 inh 28, OTUD3 block 14, USP28 block 14 and USP17 inh 63*.
Screening Cc1ccccc1CN1CC(=O)N(Cc2ccccc2)c2ccccc2S1(=O)=O returned USP30 inh 12, OTUD3 block 17, USP28 block 9 and USP17 inh -1.
Screening O=C(CSc1nnc(-c2ccc(F)cc2)c2ccccc12)c1c[nH]c2ccccc12 returned USP30 inh inactive, OTUD3 block -117, USP28 block -149 and USP17 inh 18.
For COc1ccc(NC(=O)c2cc(-c3ccco3)on2)c(OC)c1 the results were USP30 inh -150, OTUD3 block -44, USP28 block -47 and USP17 inh -54.
For Cc1cc(C)nc(NC(=O)c2ccn(COc3ccc(F)cc3)n2)c1 the results were USP30 inh 32*, OTUD3 block 13, USP28 block 4 and USP17 inh 4.
Screening C=C(CC[C@@H](C)[C@H]1CC[C@@H]2[C@]1(C)C[C@@H](O)[C@@]13C[C@@]14C(=O)C[C@H](O)[C@@](C)(C(=O)O)[C@@H]4C(=O)C[C@]23O)C(C)C returned USP30 inh 20, OTUD3 block 0, USP28 block 32* and USP17 inh 35*.
`Cc1ccc(NC(=O)COc2ccc(-c3nc(C(C)C)no3)cc2)c(F)c1` gave USP30 inh 32*, OTUD3 block 10, USP28 block 6 and USP17 inh 37*.
`Cc1cc2n(n1)[C@@H](C(F)(F)F)C[C@@H](C1CCN(C(=O)Cc3sc(C)nc3C)CC1)N2` gave USP30 inh -8, OTUD3 block -5, USP28 block -5 and USP17 inh -22.
For Cc1ccc2c(c1)C(c1ccc(F)cc1)N(C(=O)COc1ccc3ccccc3c1)CC(=O)N2 (centres undefined) the results were USP30 inh -21, OTUD3 block -6, USP28 block -11 and USP17 inh -10.
Screening O=C(CS(=O)(=O)c1ccc(F)cc1)Nc1ccc(-c2nc3ccccc3s2)c(O)c1 returned USP30 inh -9, OTUD3 block 14, USP28 block 1 and USP17 inh 37*.
`Cc1ccccc1-c1nnc(-c2ccc(C(=O)NCc3ccccc3F)cc2)o1` gave USP30 inh 66*, OTUD3 block 0, USP28 block 28 and USP17 inh 36*.
Screening NC(=O)CSc1nnc2ccc(-c3ccc4c(c3)OCO4)nn12 returned USP30 inh 2, OTUD3 block 3, USP28 block 0 and USP17 inh 4.
Screening Cc1ncc(-c2ccc(S(=O)(=O)NC3CCCCCC3)s2)o1 returned USP30 inh 5, OTUD3 block 15, USP28 block 13 and USP17 inh 8.
For Cc1nc(-c2ccc(NC(=O)N3CCN(c4ccccn4)CC3)cc2)no1 the results were USP30 inh 16, OTUD3 block 8, USP28 block 62* and USP17 inh 4.
COc1ccc(NC(=O)CC2C(=O)NCCN2C(=O)c2ccc(C)c(C)c2)cc1 (centres undefined) was read as USP30 inh 2, OTUD3 block 0, USP28 block -3 and USP17 inh -4.
Cc1ccc(NC(=O)CCc2nnc3c(=O)n(-c4cc(C)cc(C)c4)ccn23)cc1 was read as USP30 inh 43*, OTUD3 block 8, USP28 block 5 and USP17 inh 15.
`COc1cccc(-n2cnc3cc(C(=O)NCc4ccncc4)ccc3c2=O)c1` gave USP30 inh 31*, OTUD3 block 15, USP28 block 8 and USP17 inh 25.
`COc1ccc(OC)c(S(=O)(=O)Nc2cccc(-c3nc4cccnc4s3)c2)c1` gave USP30 inh -44, OTUD3 block -7, USP28 block 9 and USP17 inh -11.
For COc1cccc(NC(=O)Cn2c(C(F)(F)F)nc3ccccc32)c1 the results were OTUD3 block 1 and USP17 inh -9.
`O=C(CSc1nc2ccccc2[nH]1)c1ccccc1F` gave USP30 inh 3, OTUD3 block -6, USP28 block 3 and USP17 inh -37.
Screening COc1ccc(-c2ccc(N3CCN(C)CC3)nn2)cc1S(=O)(=O)N1CCCC1 returned USP30 inh 26, OTUD3 block 11, USP28 block 13 and USP17 inh 14.
Cc1ccc(-n2cc(C(=O)NCCCc3ccccc3)nn2)cc1 was read as USP30 inh 49*, OTUD3 block 16, USP28 block 17 and USP17 inh 28.
CC1(C)CC(=O)c2cnc3c(C(=O)NCc4ccc5c(c4)OCO5)cnn3c2C1 was read as USP30 inh -4, OTUD3 block 4, USP28 block 0 and USP17 inh 3.
Screening O=C(c1ccc2nc(C(F)(F)F)[nH]c2c1)N1CCN(c2ccccn2)CC1 returned USP30 inh 13, OTUD3 block -1, USP28 block 1 and USP17 inh 2.
`CCNC(=O)c1nc(C(=O)NC2CCCCC2)cs1` gave USP30 inh 7, OTUD3 block 3, USP28 block 2 and USP17 inh 8.
For COc1ccc(-n2nnc(C(=O)Nc3cccc(F)c3)c2C)cc1 the results were USP30 inh 27, OTUD3 block 13, USP28 block 18 and USP17 inh 48*.
For O=C(CCCc1nnc2c(=O)n(-c3cccc(F)c3)ccn12)Nc1ccccc1 the results were USP30 inh -64, OTUD3 block -17, USP28 block -25 and USP17 inh 38*.
Screening O=C(NCc1ccc2c(c1)OCO2)c1cccc(-c2cnc(N3CCCC3)nc2)c1 returned USP30 inh 43*, OTUD3 block 14, USP28 block 14 and USP17 inh 30*.
`Nc1ncnc2c1c(-c1ccccc1)c(-c1ccccc1)n2CCc1ccc(F)cc1` gave USP30 inh 45*, OTUD3 block 11, USP28 block 0 and USP17 inh 44*.
For O=C(Nc1cccc(Cl)c1)N1CCC(c2nc(-c3cccnc3)no2)CC1 the results were USP30 inh -6, OTUD3 block -7, USP28 block -7 and USP17 inh -17.
